Data as given in a collection of fitness landscapes (doi:10.1016/j.celrep.2020.107928).
Over roughly 81,000 sequences, “one-hybrid fitness for binding parS DNA” has its median near -0.17; the highest 2% begin near 0.51. Only a selection was taken, and the highest values are over-represented in it overall.

B1: Caulobacter ParB omega fusion; a variant is named by its letters at X, in order, B8GW30 (parent)
chain: MESVVVGEPGMSEGRRGLGRGLSALLGEVDAAPAQAPGEQLGGSREAPIEILQRNPDQPRRTFREEDLEDLSNSIREKGVLQPILVRPSPDTAGEYQIVAGERAWRAAQRAGLKTVPIMVRELDDLAVLEIGIIENVQRADLNVLEEALSYKVLMEKFERTQENIAQTIGKSXSHVANXMRLLXLPDEVQSYLVSGELTAXHARAIAAAADPVALAKQIIEGGLSVRETEALARKAPNLSAGKSKGGRPPRVKDTDTQALESDLSSVLGLDVSIDHRGSTGTLTITYATLEQLDDLCNRLTRGI

Variants of: B1
Test: one-hybrid fitness for binding parS DNA (scaled: cognate 1, non-cognate 0); higher = stronger binding
Settings: with parS DNA site
Summary of the method: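 Values were rescaled so that cognate is 1 and non-cognate is 0. Each is a fitness, the log change in a variant's read ratio to wild type from Illumina reads of plasmids before and after selection, with three replicate libraries pooled and variants under 10 reads dropped. Selection of the Caulobacter ParB libraries, four specificity codons randomised, used E. coli USO with a HIS3 reporter, site 19 bp from the promoter, on M9-minus-histidine with 0.1 mM IPTG and 5 mM 3-AT for 48 hours at 37°C.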

Row | Variant | one-hybrid fitness for binding parS DNA
1 | PMRT | ≤ 0.2
2 | CRCT | ≤ 0.2
3 | TSLF | ≤ 0.2
4 | MEYL | ≤ 0.2
5 | QCLV | ≤ 0.2
6 | EWYS | ≤ 0.2
7 | RWYF | ≤ 0.2
8 | RWSQ | ≤ 0.2
9 | RWYG | 0.714
10 | RWPG | 0.406
11 | RWYM | ≤ 0.2
12 | RWIG | 0.569
13 | RWGM | ≤ 0.2
14 | RWGG | 0.63
15 | RWGF | ≤ 0.2
16 | RWSR | ≤ 0.2
17 | RWSG | 0.769
18 | RWIF | ≤ 0.2
19 | PNWL | ≤ 0.2
20 | PCED | ≤ 0.2
21 | HNST | ≤ 0.2

Row | Variant | one-hybrid fitness for binding parS DNA
22 | SHDR | ≤ 0.2
23 | PGRS | ≤ 0.2
24 | GDYR | ≤ 0.2
25 | GWST | ≤ 0.2
26 | QTYA | ≤ 0.2
27 | NGRC | ≤ 0.2
28 | RWDF | ≤ 0.2
29 | RWCR | ≤ 0.2
30 | RWWR | ≤ 0.2
31 | RWDK | ≤ 0.2
32 | RWQK | ≤ 0.2
33 | RWWY | ≤ 0.2
34 | RWDG | 0.616
35 | RWCM | ≤ 0.2
36 | RWWG | 0.641
37 | RWQG | 0.741
38 | RWQM | ≤ 0.2
39 | RWCG | 0.688
40 | QCIG | ≤ 0.2
41 | ILHY | ≤ 0.2
42 | PETC | ≤ 0.2

Row | Variant | one-hybrid fitness for binding parS DNA
43 | RDAC | ≤ 0.2
44 | CSPC | ≤ 0.2
45 | WCDG | ≤ 0.2
46 | TEMT | ≤ 0.2
47 | QRMV | ≤ 0.2
48 | PGQN | ≤ 0.2
49 | RFNK | 0.203
50 | YQGC | ≤ 0.2
51 | RRVC | 0.673
52 | RRKQ | ≤ 0.2
53 | RRKC | 0.649
54 | RRKR | ≤ 0.2
55 | PLTK | ≤ 0.2
56 | INSY | ≤ 0.2
57 | ENFG | ≤ 0.2
58 | RTRT | 0.747
59 | RTYK | ≤ 0.2
60 | RTWN | 0.461
61 | RTYR | ≤ 0.2
62 | RTQT | 0.925
63 | RTRD | ≤ 0.2

Row | Variant | one-hybrid fitness for binding parS DNA
64 | RTQM | 0.352
65 | RTYT | 0.952
66 | RTQQ | ≤ 0.2
67 | RTWH | 0.254
68 | RTWT | 0.916
69 | RTRK | ≤ 0.2
70 | RGTV | ≤ 0.2
71 | KKRF | ≤ 0.2
72 | SRPQ | ≤ 0.2
73 | ITEL | ≤ 0.2
74 | RTGR | ≤ 0.2
75 | RTSK | ≤ 0.2
76 | RTGP | ≤ 0.2
77 | RTST | 0.91
78 | RTGT | 0.912
79 | RTSF | 0.246
80 | TRWL | ≤ 0.2
81 | HSDW | ≤ 0.2
82 | HVPD | ≤ 0.2
83 | GQVR | ≤ 0.2
84 | FGAG | ≤ 0.2
